A selection: hits, their analogues and other compounds. The true share with any hit is near 4.6%.
tim23-1 inh: growth inhibitors of tim23-1 mutant yeast, primary screen, luminescence, uHTS. actives 1.3% (n = 330,000). inhibition, % at 20 µM. S. cerevisiae tim23-1 growth, BacTiter-Glo luminescence, 24 h;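 active means growth inhibition of the mutant yeast at or above 50%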;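 further: temperature-sensitive mutant grown at 25 °C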
SKKanGAS inh: S. pyogenes SKKanGAS growth inhibitors in kanamycin, primary screen, streptokinase expression inhibitor project, SKKanGAS strain, BacTiter-Glo luminescence; AID 1662, 2009; inhibition, % at 7.5 µM; 6 h; actives 1.3% (n = 300,000);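 active means mean replicate score, as percent of positive control median, at least 50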;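 further: strain carries kanamycin resistance gene driven by streptokinase promoter and grows in 40 µg/ml kanamycin; loss of luminescence reflects streptokinase promoter inhibition or plain growth inhibition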
tim10-1 inh: growth inhibitors of tim10-1 mutant yeast, primary screen, luminescence, uHTS; S. cerevisiae tim10-1 ts strain growth, BacTiter-Glo, 24 h; inhibition, % at 20 µM; actives 2.2% (n = 330,000); AID 463190, 2010;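 active means inhibition of at least 40%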;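 further: mutant grown at 25 °C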
TIM10 inh: growth inhibitors of isogenic TIM10 control yeast, primary screen, counter-screen for tim10-1 yeast inhibitor project, luminescence, uHTS; AID 463195, 2010; actives 1.4% (n = 330,000); inhibition, % at 10 µM; S. cerevisiae TIM10 strain growth, BacTiter-Glo luminescence, 24 h;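 active means inhibition of 40% or more at the single tested concentration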;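 further: wild-type TIM10 isogenic control strain grown at permissive 25 °C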
NALP3 yeast inh: NALP3 inflammasome inhibitors in reconstituted yeast, primary screen, luminescence, uHTS. Yeast reconstituted NLRP3/ASC/caspase-1, beta-gal luminescence, 24 h. inhibition, % at 10 µM. actives 0.39% (n = 330,000);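 active means inhibition of 50% or more; inactive means inhibition below 50%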
tim10-1 confirm: growth inhibitors of tim10-1 mutant yeast, confirmation, single concentration, luminescence, S. cerevisiae. shares compounds with tim10-1 inh. S. cerevisiae tim10-1 ts strain growth, BacTiter-Glo, 24 h. inhibition, % at 20 µM. actives 56% (n = 7,400);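 active means inhibition of yeast growth at or above a set limit in either of two repeat tests at 20 µM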;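 further: tim10-1 mutant grown at permissive 25 °C to find synthetic lethal compounds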
TIM10 conf: growth inhibitors of wild-type TIM10 yeast, confirmation, counter-screen for tim10-1 synthetic lethality project, single concentration, luminescence, S. cerevisiae; S. cerevisiae tim10 strain growth, BacTiter-Glo luminescence, 24 h; inhibition, % at 10 µM; AID 463215, 2010; shares compounds with TIM10 inh; actives 63% (n = 4,600);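 active means inhibition of yeast growth at or above a set limit in either of two replicates at 10 µM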; further: this counterscreen used the strain with wild-type TIM10
Of the large screens only hits and unclear results are named; the others gave an inactive call (follow-up assays come after a bar, where shown).

COc1cc(OC)cc(C(=O)NNC(=O)CN2C(=O)NC(C)(c3ccccc3)C2=O)c1 (configuration not stated)	none
C/C(=N\OCC(=O)NC12CC3CC(CC(C3)C1)C2)c1cc2ccccc2o1	tim10-1 inh 45, TIM10 inh 40 | tim10-1 confirm inactive | TIM10 conf 36
c1ccc2c(c1)OCC(c1nnc3sc(-c4ccc5c(c4)OCO5)nn13)O2 (configuration not stated)	tim10-1 inh 42, TIM10 inh 48 | tim10-1 confirm inactive | TIM10 conf inactive
CCCOc1ccccc1C(=O)N1CCNC(=O)C1CC(=O)OC(C)C (configuration not stated)	none
CCc1cccc(CC)c1NC(=S)NCCc1c(C)[nH]c2ccc(C)cc12	tim10-1 inh 45, TIM10 inh 46 | tim10-1 confirm 42 | TIM10 conf 46
COc1ccc(Cn2c(-c3ccco3)nc3c(c(=O)c4ccccc4n3C)c2=O)cc1	none
CC1CCC(NC(=O)Nc2cccs2)CC1 (configuration not stated)	tim10-1 inh 54, TIM10 inh 60 | tim10-1 confirm 73 | TIM10 conf 46
CCO/C=N/Nc1nc(C(F)(F)F)nc2c1cnn2Cc1ccccc1	tim10-1 inh 59, TIM10 inh 56 | tim10-1 confirm 56 | TIM10 conf 58
Cc1nc2ccccc2c(=O)n1-c1cccc(NC(=O)c2cccs2)c1	none
COc1ccc(NC(=O)C2CCCN(c3ncccn3)C2)cc1 (configuration not stated)	none
COc1ccccc1-c1c(C)nn2c(N3CCCCCC3)cc(C)nc12	tim10-1 inh 56, TIM10 inh 41 | tim10-1 confirm 41 | TIM10 conf 34
Cc1ccc(-c2cc(C(=O)N3CCN(c4ccccc4O)CC3)c3ccccc3n2)o1	none
CC(=O)/C(=N\Nc1ccccc1)Sc1nnc(-c2ccccc2)n1-c1ccccc1	tim10-1 inh 44, TIM10 inh 46 | tim10-1 confirm inactive | TIM10 conf inactive
COc1ccc([N+](=O)[O-])cc1NC(=O)C(C)NNC(=O)c1cccc([N+](=O)[O-])c1 (configuration not stated)	none (no result: SKKanGAS inh)
O=C(Nc1ccccc1F)N1CCC(NC(=O)C23CC4CC(CC(C4)C2)C3)CC1	none
CCOC(=O)c1c(CSc2ccc(CC)cc2)oc2ccc(O)c(CN(C)C)c12	tim10-1 inh 49, TIM10 inh 55 | tim10-1 confirm 58 | TIM10 conf 65
CC(=O)N1N=C(c2cccc([N+](=O)[O-])c2)OC1(C)c1cccs1 (configuration not stated)	none
CC(=O)Oc1cccc(C(=O)Nc2ccc(NC(=O)c3cccs3)cc2)c1	none
CCN1CCN(Cc2ccc(NC(=O)c3ccc(C)c(NC(=O)c4ccno4)c3)cc2C(F)(F)F)CC1	none
COc1ccc(/C(N)=N/OC(=O)c2ccc([N+](=O)[O-])c(C)c2)cc1OC	tim10-1 inh 65, TIM10 inh 49 | tim10-1 confirm 71 | TIM10 conf 36
CCOc1ccc(NC(=O)Cn2sc3nc(C)cc(C)c3c2=O)cc1	tim10-1 inh 83, TIM10 inh 46 | tim10-1 confirm 90 | TIM10 conf 88
COc1ccc2nc3oc(C(=O)N4CCN(c5cccc(Cl)c5)CC4)cc3cc2c1	tim10-1 inh 60, TIM10 inh 63 | tim10-1 confirm inactive | TIM10 conf inactive
N#Cc1cccc2c1-c1ccccc1/C2=N/NC(N)=O	none
Cc1ccc(-n2nnnc2C(Cl)(Cl)c2nnnn2-c2ccc(C)cc2)cc1	tim10-1 inh 45, TIM10 inh 62 | tim10-1 confirm inactive | TIM10 conf 75
O=C(CCCN1C(=O)c2cccc3cccc(c23)C1=O)N1CCN(c2ccc(F)cc2)CC1	none
CN(C)c1ccc(/C=N/n2c(-c3ccccc3Br)n[nH]c2=S)cc1	tim10-1 inh 42, TIM10 inh 41 | tim10-1 confirm inactive | TIM10 conf inactive
